Reference: PubChem BioAssay AID2783 (National Center for Advancing Translational Sciences (NCATS), 2010)
Records with an inconclusive call do not appear. Calls come from the whole dose curve; as a rule, active = well fitted inhibition curve with a large enough effect in the polarisation, with a control signal flat (not every such curve was filed as active); inconclusive = small, poorly fitted or top-dose-only effect, or effect the other way, or a change in a side signal; inactive = no such curve, though single readings can be large or run the other way; the % refers to the polarisation. Where a SMILES comes first, the peptide text is derived from it. Bridges are numbered along the chain shown (N, C = ends). [ ]: non-standard residue; d: D form. The star is where a group is joined. ξ: configuration not given here. ξDab(CH2SO3H) = NC(CCNCS(=O)(=O)O)C(=O)O; Heptanoyl(6-Me) = CC(C)CCCCC(=O)*; Dab = NCC[CH](N)C(=O)O

Biological target: Menin (Homo sapiens) (UniProt O00255)
Assay: Confirmation of Inhibitors Targeting the Menin-MLL Interaction in MLL Related Leukemias: Competition With Fluorescein Labeled MLL-derived Peptide
Conditions: Fluorescence polarization, fluorescein-MLL peptide displacement from menin; series mostly up to 100 µM; activity change, negative = inhibition: at the top concentration
% is set by controls: 0 for no effect and ±100 for the full control effect.

Menin (Homo sapiens), sequence (O00255 whole entry, looked up): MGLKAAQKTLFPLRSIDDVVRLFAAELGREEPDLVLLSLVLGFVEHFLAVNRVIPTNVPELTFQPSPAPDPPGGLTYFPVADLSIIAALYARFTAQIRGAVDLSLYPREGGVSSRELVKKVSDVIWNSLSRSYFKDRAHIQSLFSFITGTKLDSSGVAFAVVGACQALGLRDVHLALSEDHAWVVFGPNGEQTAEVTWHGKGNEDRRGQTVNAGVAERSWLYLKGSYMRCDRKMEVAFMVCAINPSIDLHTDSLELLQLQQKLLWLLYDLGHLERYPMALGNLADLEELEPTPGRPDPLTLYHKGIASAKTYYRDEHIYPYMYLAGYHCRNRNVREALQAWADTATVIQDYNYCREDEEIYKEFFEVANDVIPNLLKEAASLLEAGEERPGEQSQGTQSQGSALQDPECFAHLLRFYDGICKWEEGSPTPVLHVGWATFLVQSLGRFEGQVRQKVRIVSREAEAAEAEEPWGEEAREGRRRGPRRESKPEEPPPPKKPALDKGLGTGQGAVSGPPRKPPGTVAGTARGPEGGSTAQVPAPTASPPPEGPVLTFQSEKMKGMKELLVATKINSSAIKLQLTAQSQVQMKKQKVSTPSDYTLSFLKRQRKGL

Activity change, negative = inhibition, inactive:
COc1ccc(-c2csc(NC(=O)c3cc(-c4cccs4)nc4ccccc34)n2)c(OC)c1 -10.6%
COc1ccc(C)cc1N(C(=O)c1snc(C(N)=O)c1N)C(C(=O)NC1CCCC1)c1ccc(F)cc1 (centres undefined) 8.37% [at 288 µM]
COC1=C(Nc2ccccc2)C(=O)c2ccccc2C1=O -1.54% [at 288 µM]
CCOC(=O)Cn1cnc2scc(-c3ccc(C)c(C)c3)c2c1=O -13.8%
CCOC(=O)N1CCN(CC(=O)N2c3ccccc3Sc3ccccc32)CC1 8.87%
COc1ccccc1/C=N/n1c(N)c(S(=O)(=O)c2cccs2)c2nc3ccccc3nc21 3.33% [at 288 µM]
CC(NC(=O)c1cnc2ccccc2n1)c1ccccc1 (centres undefined) -12.7% [at 288 µM]
O=C(/C=C/c1ccccc1)NC(NC(=S)Nc1cc(Cl)ccc1Cl)C(Cl)(Cl)Cl (centres undefined) -1.38% [at 288 µM]
O=C(CCN1CCN(c2ccc([N+](=O)[O-])cc2)CC1)c1ccc(Cl)cc1 -6.26% [at 288 µM]
COc1ccc(CN2CCC(Cc3ccccc3)CC2)c(C)c1C -1.64%
Cc1ccc(F)c(C2C3C=CCC(C)C3C(=O)N2Cc2ccccc2)c1 (centres undefined) 10.6%
COC(=O)COc1ccc(C(C2C(=O)CC(C)(C)CC2=O)C2C(=O)CC(C)(C)CC2=O)cc1 -17.7%
CCOC(=O)Cn1c2ccccc2n2nc(CCC(=O)O)c(=O)nc12 -2.55%
O=C(Nc1nnc(-c2ccccc2SCc2ccccc2)s1)Nc1ccccc1F -5.58%
NS(=O)(=O)c1ccc(NC(=O)c2ccc(S(=O)(=O)N3CCc4ccccc43)cc2)cc1 43.2% [at 288 µM]
CCOc1ccc2c(c1)C(NC(C)=O)C(=O)N2CCN1CCOCC1 (centres undefined) -25.5%
Cc1cccc(Nc2nnc(SCC(=O)NC(=O)Nc3ccc4c(c3)OCCO4)s2)c1 -16%
CCOC(=O)N1CCN(Cc2nnc(-c3ccccc3C)o2)CC1 -11.6%
CCOc1ccc(CCNC(=O)C(C)N2C(=O)CC(C)(C)Sc3ccccc32)cc1 (centres undefined) -0.246%
Cc1ccc(NC(=O)CN2C(=O)S/C(=C\c3ccc(C(=O)O)cc3)C2=O)cc1 -14.2%
COCCn1c(C)c(C)c2c(NCCc3ccccc3)ncnc21 -11.9%
Cc1cc2ncn(-c3ncnc4sc5c(c34)CCC(C)C5)c2cc1C (centres undefined) -18.4%
O=c1cc(O)c2ccccc2n1Cc1ccccc1F -15.9%
O=C(Nc1nnc(SCc2ccc(F)cc2)s1)c1ccc2c(c1)C(=O)N(c1ccccc1Cl)C2=O -9.5% [at 288 µM]
CC(c1ccccc1)c1nnc(NC(=O)Nc2ccccc2F)s1 (centres undefined) 0.65% [at 288 µM]
CCC(C)C1NC(=O)C(CCNCS(=O)(=O)O)NC(=O)C(NC(=O)C(CCNCS(=O)(=O)O)NC(=O)C(NC(=O)C(CCNCS(=O)(=O)O)NC(=O)CCCCC(C)C)C(C)O)CCNC(=O)C(C(C)O)NC(=O)C(CCNCS(=O)(=O)O)NC(=O)C(CCNCS(=O)(=O)O)NC(=O)C(C(C)CC)NC1=O (centres undefined) ({Heptanoyl(6-Me)}-[ξDab(CH2SO3H)]T[ξDab(CH2SO3H)][Dab][ξDab(CH2SO3H)]II[ξDab(CH2SO3H)][ξDab(CH2SO3H)]T; lactam 4-C; configuration not given here) -14.6%
CCOc1ccc(C2Nc3ccc4ccccc4c3-c3c2c(=O)oc2ccccc32)cc1 (centres undefined) -2.96%
CCCCC(=O)NC(=S)Nc1nnn(CCC)n1 -16.6%
O=C1C(Cl)=C(NCCN2CCOCC2)C(=O)c2ncccc21 3.66% [at 288 µM]
CN(C)C(CNc1ncnc2sc3c(c12)CCCCC3)c1ccco1 (centres undefined) -25.6%
COc1ccccc1CNCC(=O)Nc1ccc(C#N)cc1 -3.17% [at 288 µM]
CCCN(CCC)CCCNC(=S)Nc1ccc2nc(N3CCCC3)cc(C)c2c1 -6.49%
CN1CCN(CC(=O)c2ccccc2F)CC1 -0.485%
CCCCCC1CCC(C(=O)NCCN2CCOCC2)CC1 (centres undefined) -20.4%
